CRFR2-BP antag: blocks CRF-induced signaling of the CRF-BP/CRF-R2 complex; actives 0.59% (n = 350,000); HEK293 CRF-R2/CRF-BP, CRF-induced calcium fluorescence; inhibition, % at 11.8 µM;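 active = inhibition of the ligand-induced calcium signal above about 50% at the single tested concentration, limit read from the data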
FAS-TE inh: blocks the thioesterase domain of human fatty acid synthase. P49327. recombinant FAS-TE, OMFH fluorogenic substrate, fluorescence endpoint. inhibition, % at 15 µM. actives 0.67% (n = 360,000);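 active = compounds whose normalised, plate-corrected inhibition of enzyme fluorescence in the single-dose primary screen is 50% or more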
PfG6PD inh: PfG6PD (Plasmodium falciparum) enzyme inhibition | PfGluPho enzyme, NADPH resazurin-diaphorase fluorescence | inhibition, % at 20 µM | actives 0.78% (n = 350,000);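 active = inhibition reaching at least a set limit at 20 µM in the primary screen, cut at about 59% in these data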
CRFR2-BP ag: CRF-BP/CRF-R2 complex agonism; activation, % at 13.2 µM; AID 588473; HEK293 CRF-R2/CRF-BP, calcium dye fluorescence (FLIPR); percent of saturating CRF peptide response; actives 0.46% (n = 350,000);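 active = activation of at least 50%, plus an integration ratio under a set limit after plate pattern correction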
Cardio protect: protects H9c2 cardiomyocytes from peroxide injury; H2O2 injury protection, ATPLite, 2 h; protection from H2O2 cell death, % at 20 µM; actives 0.63% (n = 360,000); AID 588492;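 active = compounds giving at least 50% protection of heart cells from peroxide-induced death in the single-dose screen, raw or plate-pattern-corrected value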
aDG glyco up: alpha-DG glycosylation activation; Pro5-aDG cells, alpha-DG glycosylation AlphaScreen (IIH6); 0% Pro5, 100% B10-LARGE cell signal; activation, % at 10 µM; actives 0.22% (n = 360,000); AID 624168;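 active = activation of at least 8% versus controls, or a plate z-score of at least 8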;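 note: Pro5 are CHO cells carrying HIG-tagged alpha-DG that lacks glycosylation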
PfG6PD confirm: PfG6PD inhibition, single-dose confirmed. inhibition, % at 20 µM. shares compounds with PfG6PD inh. actives 34% (n = 2,400). recombinant PfGluPho, NADPH-diaphorase-resazurin fluorescence;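 active = inhibition of at least 50% at 20 µM in any single replicate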
Diaph ctr 10uM: diaphorase inhibition or oxidation at 10 uM NADPH; shares compounds with PfG6PD inh; diaphorase-coupled resazurin reduction, fluorescence, NADPH 10 uM; inhibition, % at 20 µM; actives 39% (n = 820);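 active = average inhibition reaching 50% or more with the compound at 20 µM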;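 note: resorufin red fluorescence formed as diaphorase reduces resazurin using NADPH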
Diaphorase 30uM: diaphorase inhibition or oxidation at 30 uM NADPH; Diaphorase/resazurin coupled assay, resorufin fluorescence; inhibition, % at 20 µM; AID 504863; actives 29% (n = 820); shares compounds with PfG6PD inh;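 active = inhibition averaging 50% or more, tested at 20 µM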
Large screens that a line does not name were inactive (follow-up assays come after a bar, where shown). Most compounds without a hit are left out; they make up all but 3.2% or so of the library.

O=C1C=CC(=O)N1Cc1ccccc1	PfG6PD inh 71.1 | PfG6PD confirm inactive
CCC1Oc2ccccc2N(CC(=O)NCc2cccs2)C1=O (stereo unspecified)	none
Cc1cc(=O)[nH]c2ccc(S(=O)(=O)NCc3ccccc3)cc12	none
CC1(C2CC(C(F)(F)F)n3nc(C(=O)O)cc3N2)CC1 (stereo unspecified)	none
NC1=CC(=O)C(=O)c2ccccc21	PfG6PD inh 71 | PfG6PD confirm inactive
O=[N+]([O-])c1ccc(NCCNS(=O)(=O)c2ccccc2)cc1	none
CC(C)C(=O)N1CCN(c2ccccc2NC(=O)c2ccc3c(c2)OCCO3)CC1	none
Cc1ccc(C)c(NC(=O)CN(C)C(=O)c2cc([N+](=O)[O-])ccc2N2CCOCC2)c1	none
O=C(N/N=C\c1ccccc1)c1ccccc1-n1cccc1	none
Cc1ccc(C2=CSC3=NCCN23)c(C)c1	PfG6PD inh 63 | PfG6PD confirm inactive
CCC(C)(C)NC(=O)C(c1ccc(C)cc1)N(Cc1cccs1)C(=O)c1ccc2c(c1)OCCO2 (stereo unspecified)	PfG6PD inh 62 | PfG6PD confirm inactive
O=[N+]([O-])c1ccc(-[n+]2ccc3ccccc3c2)c([N+](=O)[O-])c1	PfG6PD inh 94 | PfG6PD confirm 67 | Diaph ctr 10uM inactive | Diaphorase 30uM inactive
Cc1noc(C)c1C(=O)NNc1cc(Cl)ccc1Cl	none
COc1ccc(CN(C)S(=O)(=O)c2nnc(NC(=O)c3cccc(C)c3)s2)cc1OC	PfG6PD inh 79.5 | PfG6PD confirm 64.1 | Diaph ctr 10uM 64.4 | Diaphorase 30uM inactive
Cc1ccc2nc(-c3ccc4c(c3)NC(=O)CO4)cn2c1	PfG6PD inh 104.0 | PfG6PD confirm inactive
COc1ccc(-c2cc3cc(F)ccc3cn2)cc1	none
CCC(=O)Nc1cccc(NC(=O)c2cc3ccccc3o2)c1	none
Cc1cc([N+](=O)[O-])nn1CC(=O)N/N=C/c1ccccc1F	none
O=C1C(=C(I)I)c2ccccc2-c2ccccc21	PfG6PD inh 104 | PfG6PD confirm 60 | Diaph ctr 10uM 61 | Diaphorase 30uM 70
COc1cc(/C=N/N2CCN(C3c4ccccc4-c4ccccc43)CC2)cc(OC)c1O	PfG6PD inh 76 | PfG6PD confirm inactive
O=C(Nc1ccc(N2CCOCC2)c(Cl)c1)c1ccc(Br)o1	PfG6PD inh 82 | PfG6PD confirm inactive
Cc1cc(N2CCN(C(=O)Oc3ccc([N+](=O)[O-])cc3)CC2)c2ccccc2n1	none (no result: CRFR2-BP antag, PfG6PD inh, CRFR2-BP ag, Cardio protect)
Clc1ccc2nc(-c3ccc4c(c3)OCO4)cn2c1	PfG6PD inh 73.2 | PfG6PD confirm 50.3 | Diaph ctr 10uM inactive | Diaphorase 30uM inactive
CN(NS(=O)(=O)c1ccc([N+](=O)[O-])cc1)c1ccccc1	PfG6PD inh 82 | PfG6PD confirm 55 | Diaph ctr 10uM 91 | Diaphorase 30uM 85
COc1ccccc1NS(=O)(=O)c1cc(N)ccc1N1CCCC1	PfG6PD inh 70.5 | PfG6PD confirm inactive
COc1cc(N=Cc2c(CO)cnc(C)c2O)cc(OC)c1OC	PfG6PD inh 63 | PfG6PD confirm 68 | Diaph ctr 10uM inactive | Diaphorase 30uM inactive
C#CCOc1ccccc1C(N)=O	none
O=C(NC(=S)Nc1ccccc1Br)c1ccco1	none
Cc1cccc(C)c1NC(=O)C(c1ccccc1F)n1c(=O)c(-c2ccccc2)nc2ccccc21 (stereo unspecified)	none (no result: CRFR2-BP antag, FAS-TE inh, PfG6PD inh, CRFR2-BP ag, Cardio protect)
CC(Cc1ccccc1)=NNc1ccc([N+](=O)[O-])cc1[N+](=O)[O-]	none
COC(=O)CCC(=O)OC1(C)C(=O)C2=CN(c3ccc(OC)cc3)C(c3ccc(OC)cc3)=CC2=C(Br)C1=O (stereo unspecified)	PfG6PD inh 71 | PfG6PD confirm 48 | Diaph ctr 10uM inactive | Diaphorase 30uM inactive
O=C1CCN(c2ccccc2)N1	PfG6PD inh 119 | PfG6PD confirm 109 | Diaph ctr 10uM inactive | Diaphorase 30uM inactive
COC(=O)CCCC1=CC2=CC(=O)C(C)(OC(=O)c3cccs3)C(=O)C2=CN1Cc1ccccc1 (stereo unspecified)	PfG6PD inh 75 | PfG6PD confirm inactive
COc1ccc2nccc(/C=C/c3ccnc4ccc(OC)cc34)c2c1	none
CN(C(=O)Cc1c(C(=O)O)n(C)c2ccccc12)c1ccc(F)cc1	none
COc1ccc(-c2cc3ccc(F)cc3cn2)cc1	PfG6PD inh 69 | PfG6PD confirm inactive
O=C(CCCN1C(=O)/C(=C/c2ccccc2Cl)SC1=S)Nc1ccccn1	none
CSc1ccc(-c2cc(=O)c3ccccc3o2)cc1	none
COc1ccc(CN2C[C@@H](CO)O[C@@H](n3cnc4c(NC5CCC5)ncnc43)C2)cc1	none (no result: CRFR2-BP antag, PfG6PD inh, CRFR2-BP ag)
CC1(C)Cc2c(sc3nc4n(-c5ccccc5)c(=O)c(CCC(=O)O)nn4c(=O)c23)CO1	PfG6PD inh 104 | PfG6PD confirm 91 | Diaph ctr 10uM inactive | Diaphorase 30uM inactive
Cc1ccc(-n2c(C)cc(C(=O)CSc3nncs3)c2C)cc1	PfG6PD inh 62 | PfG6PD confirm inactive
COc1ccc(C(=O)/C=C2\Sc3ccccc3N2C)cc1	PfG6PD inh 95 | PfG6PD confirm 48 | Diaph ctr 10uM 55 | Diaphorase 30uM inactive
O=C(COC(=O)c1ncc(Cl)c(Cl)c1Cl)NC(=O)NCc1ccccc1	none
COc1ccc(N2C=C3C(=O)C(C)(OC(=O)CCc4ccccc4)C(=O)C=C3C=C2c2ccc(C#N)cc2)cc1 (stereo unspecified)	PfG6PD inh 68.5 | PfG6PD confirm inactive
COc1ccc(C(c2sc3nc(C)nn3c2O)N2CCc3ccccc3C2)cc1 (stereo unspecified)	PfG6PD inh 59 | PfG6PD confirm inactive
CC(C)C(=O)N1CCN(c2ccc(NC(=O)c3ccc4c(c3)OCCO4)cc2Cl)CC1	PfG6PD inh 68 | PfG6PD confirm inactive
COc1cc(CN2CCNC(=O)C2CC(=O)N(C)CCC2CCOCC2)cc(OC)c1 (stereo unspecified)	none
CCc1cccc(NC(=O)Nc2cccs2)c1	none
